# In the library only some 19% were active in any assay of this set; here they are far more common.
# DT40 TDP1 no CPT: qHTS for Inhibitors of human tyrosyl-DNA phosphodiesterase 1 (TDP1): qHTS in cells in absence of CPT. DT40 Tdp1-/- hTDP1 cells, no CPT, ATP luminescence, 48 h. Potency, µM (series often up to 46.2 µM), for the others: at the top dose activity change, negative = growth inhibition, most hits filed as inhibitors. 420,000 tested, 15% active. AID 686978, 2013; also: nearly all actives have a fitted effect of over 55% in size
#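 Growth kinetics read by CellTiter-Glo luminescence after ≥48 hr at 37 °C. Cells: DT40 Tdp1-/- stably carrying human TDP1, 400 per well, compound exposure in the absence of CPT (DMSO vehicle).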
# HT1080 IDH1KD tx: toxicity to HT-1080 IDH1 knockdown cells (counter line). 360,000 tested, 2% active. HT-1080 IDH1 knockdown viability, ATP luminescence, 48 h. Potency, µM (series often up to 46.1 µM), for the others: top-dose activity, negative = toxicity, usual class: cytotoxic;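 also: 0% = DMSO wells and -100% = cell-free medium wells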
#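 Assay cells: HT-1080 with IDH1 knockdown, 750 per well, RPMI/5% FBS. Exposure: 48 h at 37 °C following 2 h pre-incubation. Read: CellTiter-Glo luminescence; fitted concentration-response, curve class assigned.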
# DT40 TDP1 CPT: growth inhibition of DT40 Tdp1-/-;hTDP1 cells with camptothecin (screen for TDP1 inhibitors); chicken DT40 Tdp1-/-;hTDP1 cells + 20 nM CPT, ATP luminescence, 48 h; Potency, µM (highest dose often 46.2 µM), for the others: at the highest dose activity change, negative = growth inhibition, actives largely listed as inhibitors; 420,000 tested, 12% active; AID 686979; also: nearly all actives have a fitted effect of over 55% in size
#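 Chicken DT40 Tdp1-/- cells complemented with human TDP1, 400 cells/well, exposed to compounds plus 20 nM camptothecin for at least 48 h at 37 C; viability read as ATP content by CellTiter-Glo luminescence.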
# HT1080NT lethal: kills 2HG-producing HT-1080-NT fibrosarcoma cells; 360,000 tested, 1.6% active; Potency, µM (top dose mostly 46.1 µM), without a hit: at the highest dose activity, negative = less viability, most hits filed as cytotoxic; HT-1080-NT fibrosarcoma viability, CellTiter-Glo ATP luminescence, 48 h; AID 686970;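 also: NT is the 2HG producing partner of a matched IDH1 knockdown line; 0% = DMSO-treated cells and -100% = media-only wells without cells; nearly all actives have a fitted effect of over 55% in size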
#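 HT-1080-NT; 750 cells/well; 5% FBS RPMI; 48 h compound, 37 degrees C; CellTiter-Glo luminescence; curve fitting and curve-class assignment.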
# KB-V1 MDR tox: kills drug-selected multidrug resistant KB-V1 cells; KB-V1 MDR cells viability, CellTiter-Glo, 72 h; Potency, µM (titrated, usually from 46.1 µM), usual class: cytotoxic; 400,000 tested, 3.4% active; also: nearly all actives have a fitted effect of over 60% in size
#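 Potencies derive from concentration-effect curves fitted to normalized luminescence (CellTiter-Glo) of KB-V1 cells treated for 72 h at 37 degrees C in phenol-red-free DMEM containing 10% FBS.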
# KB-3-1 tox: KB-3-1 parental cell cytotoxicity; KB-3-1 viability, CellTiter-Glo ATP luminescence, 72 h; 400,000 tested, 1.4% active; Potency, µM (titrated, usually from 46.1 µM), hits mostly cytotoxic; AID 1347075; also: nearly all actives have a fitted effect of over 60% in size
#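 Using CellTiter-Glo luminescence, growth of non-resistant KB-3-1 adenocarcinoma cells is assessed 72 h after pin-tool compound addition at 37 °C. Normalized responses across the concentration series yield fitted curves.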
# Numbers without * were called inactive; i = inactive; ? = inconclusive; / = no result given; [ ] = another dose, or the depositor's remark. Calls follow the shape of the dose curve; as a rule, active = well fitted curve in the direction sought with a large enough effect; inconclusive = small, poorly fitted or top-dose-only effect, or another doubt; inactive = no such curve, though single readings can be large; an effect the other way counts as inactive or inconclusive. Unless noted, % is scaled to controls: 0 for no effect and ±100 for the full control effect; potency is read from the fitted curve at half-maximal effect.
SMILES,DT40 TDP1 no CPT,HT1080 IDH1KD tx,DT40 TDP1 CPT,HT1080NT lethal,KB-V1 MDR tox,KB-3-1 tox
COc1ccc(NC(=O)CCC(=O)c2cccs2)cc1S(=O)(=O)Nc1ccc(Cl)cc1,0%,0.82µM*,-18%,-5%,7.3µM*,?
COc1cc(Cc2nc3ccccc3n2C(C)c2nc3ccccc3[nH]2)cc(OC)c1 (stereo unspecified),?,-2%,18µM*,3%,?,i
Cc1csc[n+]1CC(=O)c1ccc(I)cc1,?,/,16µM*,/,i,i
Cn1c(SCC(=O)NC2CCS(=O)(=O)C2)nc2ccccc21 (stereo unspecified),-25%,1%,-17%,-1%,i,i
Cc1cccc(Cn2c(=O)n(CCCC(=O)NCc3ccco3)c(=O)c3ccccc32)c1,21µM*,?,9.2µM*,?,15µM*,9.2µM*
CN1Cc2c(N3CCOCC3)nc3sc(C(=O)c4ccc(Br)cc4)c(N)c3c2CC1(C)C,5.2µM*,13µM*,4.1µM*,23µM*,?,?
Cc1ccc2oc(-c3cccc(NC(=O)c4cccc5c(Cl)cccc45)c3)nc2c1,5%,/,1%,/,?,i
CC(C)c1cc(Br)ccc1OCCN1C(=O)NC(C)(C)C1=O,-14%,-9%,-23%,-9%,i,i
Cc1cccc(NC(=O)Cn2nc(-c3cccs3)ccc2=O)c1C,-5%,8%,13%,8%,?,i
Cc1ccccc1C(=O)N1CCc2c(cnc(C)c2CNC(=O)CN2CCCCC2)C1,-11%,/,3%,/,/,/
O=C(NC(=S)Nc1ccc(N2CCCCC2)cc1)c1cccs1,?,4µM*,21µM*,1.3µM*,i,i
CC(=O)Nc1cccc(-c2ccnc3c2CC(C(=O)Nc2ccc4c(c2)OCO4)O3)c1 (stereo unspecified),4.6µM*,2.3µM*,2.9µM*,?,i,5.2µM*
Cc1c(Cl)cccc1Nc1nc(NCCO)c2ccccc2n1,?,?,?,?,i,?
Oc1cccc(/C=C/c2ccc3cccc(O)c3n2)c1,16µM*,?,18µM*,33µM*,?,?
CCN1CCc2c(sc(-n3cccc3)c2C(C)NC(=O)Nc2ccc(Br)cc2)C1 (stereo unspecified),13µM*,/,16µM*,/,/,/
C/C=C(\C)C(=O)O[C@H]1C[C@@]2(C)CCC(C(C)C)C2(O)CC[C@@]1(C)O (stereo partly specified),-12%[9.04 µM],/,-8%[9.04 µM],/,/,/
COc1ccc(-n2ncc3c(NC4CCCC4)ncnc32)cc1,?,/,?,/,i,i
C[C@H]1[C@@H](c2ccccc2)Oc2ccc(Cl)cc2S(=O)(=O)N1Cc1ccc(F)cc1F,?,1%,?,0%,i,i
CC(=O)[O][Al][O]C(C)=O,-5%,/,0%,/,/,/
Cc1cc(C)c(C2=CC(=O)C[C@H](c3ccc4c(c3)OCO4)C2)c(C)c1,?,2%,18µM*,-4%,i,i
Cc1ccc(S(=O)(=O)CCC(=O)OCC(=O)Nc2cccc(S(=O)(=O)N3CCCCC3)c2)cc1,?,-8%,-37%,-4%,i,i
CN(CC(=O)Nc1cccc(F)c1)C(=O)c1ccc2c(c1)CC(c1ccccc1)OC2=O (stereo unspecified),5.2µM*,16µM*,8.2µM*,?,?,18µM*
COc1ccc(CN(Cc2nc3ccccc3c(=O)[nH]2)C(=O)c2ccco2)cc1,-5%,-12%,1%,-29%,?,i
CN(C)CCNC(=O)c1cc2c(s1)-c1ccccc1OC2,?,?,16µM*,?,i,i
O=C(CSc1ccc(-c2ccccn2)nn1)Nc1nccs1,-18%,3%,-27%,-12%,i,i

# High-throughput results (PubChem BioAssay)
